Only a selection was taken, and hits are over-represented in it overall.
VDR inh = Inhibitors of the vitamin D receptor (VDR): qHTS; Vitamin D3 receptor (Homo sapiens), P11473; VDR-SRC2-3 peptide fluorescence polarization, 2 h; Potency, µM, usual class: inhibitors; 400,000 tested, 0.93% active; AID 504847, 2011
Target sequence (P11473 whole entry, looked up): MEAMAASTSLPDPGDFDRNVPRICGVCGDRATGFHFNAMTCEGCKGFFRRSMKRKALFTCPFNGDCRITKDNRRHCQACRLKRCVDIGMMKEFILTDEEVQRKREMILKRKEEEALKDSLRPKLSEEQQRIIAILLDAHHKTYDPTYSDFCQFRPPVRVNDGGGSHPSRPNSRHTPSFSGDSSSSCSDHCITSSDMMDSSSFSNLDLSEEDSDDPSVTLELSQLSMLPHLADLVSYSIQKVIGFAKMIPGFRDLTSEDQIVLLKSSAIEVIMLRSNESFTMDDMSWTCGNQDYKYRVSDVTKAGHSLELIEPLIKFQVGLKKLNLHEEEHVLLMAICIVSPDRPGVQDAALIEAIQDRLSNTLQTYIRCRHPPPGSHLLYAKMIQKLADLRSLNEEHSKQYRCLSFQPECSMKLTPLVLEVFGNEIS
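After 23 nl compound addition and a short centrifugation, plates sat for 2 hours at ambient temperature; polarization of fluorescence then indicated loss of VDR binding to peptide SRC2-3.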
Sfp PPTase inh = qHTS Assay for Inhibitors of Bacillus subtilis Sfp phosphopantetheinyl transferase (PPTase); Biochemical Sfp PPTase activity, qHTS; Potency, µM, usual class: inhibitors; AID 1490, 2009; 310,000 tested, 3.5% active;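 also: the enzyme is Sfp with the accession as filed and its product quenches rhodamine fluorescence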
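Sfp 15 nM + cpd, 15 min RT; start w/ rhodamine-CoA 5 uM, BHQ-2-YbbR 12.5 uM (final); 50 mM Hepes pH 7.6, 10 mM MgCl2, 0.01% NP-40, 0.01% BSA; read 525/598 nm at 0 and 30 min.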
G9a inh = qHTS Assay for Inhibitors of Histone Lysine Methyltransferase G9a; Histone-lysine N-methyltransferase EHMT2 (Homo sapiens), Q96KQ7; G9a H3K9 monomethylation, AlphaScreen, 2 h; Potency, µM (doses to about 102 µM), usual class: inhibitors; 350,000 tested, 8.8% active; AID 504332, 2011; also: nearly all actives have a fitted effect of over 75% in size
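Readings reflect AlphaScreen signal from monomethyl-H3K9 antibody detection. HMT at 20 nM; substrate b-H3K9 500 nM; cofactor SAM 20 uM; 2 h RT reaction; compounds tested as titrations in qHTS with 15 min preincubation.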
12-LOX inh = Primary qHTS assay for inhibitors of human arachidonate 12S-lipoxygenase (ALOX12): Round 2 | 580,000 tested, 1.1% active | Potency, µM (series often up to 108 µM), usual class: inhibitors | AID 1671190, 2021 | Polyunsaturated fatty acid lipoxygenase ALOX12 (Homo sapiens), P18054 | purified 12hLO, xylenol orange hydroperoxide absorbance
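Purified human 12hLO at 150 nM in 25 mM Hepes, 0.01% Triton X-100, pH 7.0, preincubated 15 min at room temperature with compound. Reaction started with 40 uM arachidonic acid, 30 min at room temperature. Hydroperoxide measured by Fe-xylenol orange, 573/405 nm absorbance ratio.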
Glioma ERSR ind = qHTS for Inducers of the Endoplasmic Reticulum Stress Response (ERSR) in Human Glioma: qHTS. 420,000 tested, 0.02% active. AID 602332, 2012. U87-MG GRP78 promoter luciferase reporter, 16 h. Potency, µM, usual class: activators; also: series mostly up to about 76 µM; nearly all actives have a fitted effect of over 35% in size
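Stably transfected U87-MG glioma cells carrying a GRP78-based luciferase sensor; 16 h compound incubation. Luminescence end-point read 10 min after Bright-Glo addition at room temperature.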
Each line names hits and unclear results; the compound was inactive in the other large screens; ! = not confirmed by another sample. Calls follow the shape of the dose curve; as a rule, active = well fitted curve in the direction sought with a large enough effect; inconclusive = small, poorly fitted or top-dose-only effect, or another doubt; inactive = no such curve, though single readings can be large; an effect the other way counts as inactive or inconclusive.

COc1ccc(C(=O)Nc2cccc(-c3nc4cccnc4s3)c2C)c(OC)c1	G9a inh 11.2µM (no result: Sfp PPTase inh)
Cc1ccc(N2C(=O)C3C(c4ccccc4)N4CCCN4C3(C)C2=O)cc1 (stereo not drawn)	G9a inh 7.9µM
CSc1ccc(-c2ccc3c(c2)C(=O)N2CC[C@H](NC(=O)c4cccs4)[C@H]2C(=O)N3)cc1	none (no result: VDR inh, Sfp PPTase inh, G9a inh, Glioma ERSR ind)
CCOC(=O)C1CCN(S(=O)(=O)c2ccc(-c3nc4ccccc4s3)s2)CC1	G9a inh 35µM, 12-LOX inh inconclusive
COc1cc(CCC(=O)Oc2ccc(C(C)=O)cc2)cc(OC)c1OC	G9a inh 71µM
CN(Cc1cccn1C)C1CCCc2ccccc21 (stereo not drawn)	none (no result: VDR inh, Sfp PPTase inh, G9a inh, Glioma ERSR ind)
COc1cc(OC)c(CNC2CCCCCC2)cc1Br	G9a inh 35µM
NC(=O)SCC(=O)Nc1ccc(Cl)c(Cl)c1	VDR inh inconclusive, Sfp PPTase inh inconclusive, Glioma ERSR ind inconclusive
Cc1ccc(NC(=O)c2ccc(Oc3nccnc3N3CCCCC3)cc2)cc1C	none (no result: VDR inh, Sfp PPTase inh, G9a inh, Glioma ERSR ind)
O=C1CC(SCCc2nc3ccccc3[nH]2)C(=O)N1c1ccc(F)cc1 (stereo not drawn)	G9a inh 45µM
CCOc1ccc(-c2nnc(SCC(=O)NCc3ccc(C)cc3)nc2-c2ccc(OCC)c(OC)c2)cc1OC	none (no result: Sfp PPTase inh)
Cc1ccccc1N1C(S)=C(C#N)C(=O)NC1c1cccs1 (stereo not drawn)	VDR inh 22µM, G9a inh 7.9µM, 12-LOX inh inconclusive
COc1cccc(-c2nc(N3CCCC3)c3ccccc3n2)c1O	none (no result: G9a inh)
O=S(=O)(Nc1cc(Sc2cccc3cccnc23)c(O)c2ccccc12)c1ccc(F)cc1	VDR inh 22µM, Sfp PPTase inh 10µM, G9a inh 2µM, 12-LOX inh inconclusive
Cc1nc(NC(=O)c2ccccc2)sc1-c1csc(Nc2ccc(Cl)cc2)n1	G9a inh 45µM (no result: VDR inh, 12-LOX inh, Glioma ERSR ind)
Cc1ccc(OCCCN2CCOCC2)cc1	G9a inh 40µM
O=C(NCc1ccccc1)c1cccc(NC(=O)c2ccco2)c1	none
C=CCOc1ccccc1CN1CCCN(C)CC1	G9a inh 8.9µM
C/C=C/C=C/CO	none (no result: VDR inh, Sfp PPTase inh, G9a inh, Glioma ERSR ind)
O=C(c1ccc(S(=O)(=O)N2CCC(c3nc4ccccc4s3)CC2)cc1)N1CCCCC1	none (no result: Sfp PPTase inh, G9a inh)
O=C(CN1CCCC1c1ccccc1)Nc1cccc(F)c1 (stereo not drawn)	none (no result: VDR inh, Sfp PPTase inh, G9a inh, Glioma ERSR ind)
CCOC(=O)c1c(-c2ccc(F)cc2)csc1NC(=O)C1CCCO1 (stereo not drawn)	VDR inh inconclusive, Sfp PPTase inh 22.4µM, G9a inh 20µM
C/C=C\C=C\C(=O)N1CC2(CC(c3cccc(NC(=O)CC)c3)=NO2)C[C@H]1C(N)=O (stereo partly drawn)	VDR inh inconclusive, Sfp PPTase inh 35µM, G9a inh inconclusive
O=C(Nc1nnc(SCc2cccnc2)s1)C1CC(=O)N(c2ccc(F)cc2)C1 (stereo not drawn)	G9a inh 39.8µM, 12-LOX inh inconclusive
NC1=C(c2ccc([N+](=O)[O-])cc2)C(=O)CO1	none
CC1CCc2c(nc3ncnn3c2N2CC(C)OC(C)C2)C1 (stereo not drawn)	12-LOX inh inconclusive
Cc1cccc(/C=N/NC(=O)c2ccc(C(C)(C)C)cc2)c1	none (no result: VDR inh, Sfp PPTase inh, G9a inh, Glioma ERSR ind)
COc1cc(/C=N/NC(=O)c2cc(O)cc(O)c2)ccc1OC(=O)c1ccccc1	G9a inh 8.9µM
CCOc1ccc(NC(=O)COc2ccc(CC)cc2)c2cccnc12	none (no result: VDR inh, Sfp PPTase inh, G9a inh, Glioma ERSR ind)
O=C(NC(C(=O)Nc1ccccc1)C1CCN(C(=O)c2cccc(F)c2)CC1)c1ccc(F)cc1 (stereo not drawn)	none (no result: VDR inh, Sfp PPTase inh, G9a inh, Glioma ERSR ind)
Cc1nc2scc(C)n2c(=O)c1S(=O)(=O)Nc1ccc(F)cc1	none
COc1ccc(CNC(=O)c2cccc3ccccc23)cc1	none (no result: VDR inh, Sfp PPTase inh, G9a inh, Glioma ERSR ind)
COc1cccc(-n2c(CCn3nc(C)c([N+](=O)[O-])c3C)n[nH]c2=S)c1	G9a inh 25µM
CCOC(=O)c1c(NC(=O)C2CCCO2)sc(C(N)=O)c1C (stereo not drawn)	G9a inh inconclusive
N#CC(=C(/N)Sc1ccccc1N)/C(C#N)=C(\N)Sc1ccccc1N	Sfp PPTase inh 56µM, G9a inh 13µM, 12-LOX inh 32µM! (no result: VDR inh)
Cc1nn(-c2ccccn2)c2c1-c1nc(N)ncc1CC2	G9a inh inconclusive
